Source: PubChem BioAssay
Shown are actives, neighbours in structure and some others; about 3.7% of the full set was active somewhere.
BH1578 lux ind: quorum light induction in luxS cqsA deficient V. cholerae; V. cholerae BH1578 lux reporter, luminescence, 6 h; activation, % at 18.7 µM; actives 0.16% (n = 350,000); AID 588436; in the data active means activation mostly above about 9.7%, no sharp cut-off; inconclusive means no clear call, values can overlap the other calls; inactive means mostly below about 3.7%
BJeLR lethal: kills HRASV12-expressing BJeLR cells | BJeLR (HRASV12) viability, CellTiter-Glo ATP luminescence, 48 h | inhibition, % (no concentration beside the values) | actives 0.17% (n = 300,000); in the data active means inhibition above about 50%; inconclusive means no clear call, values can overlap the other calls
Anthrax LF prot: blocks Bacillus anthracis lethal factor protease; P15917; multiplex microsphere protease cleavage assay, LF; inhibition, % at 10 µM; actives 0.12% (n = 360,000); further: plate controls were buffer without enzyme for full effect and enzyme alone for no effect
BoNT A protease: inhibitors of Botulinum neurotoxin A light chain protease; multiplex microsphere protease substrate cleavage, flow cytometry; inhibition, % at 10 µM; actives 0.17% (n = 360,000); AID 588499; further: plate controls were buffer without enzyme for full effect and enzyme alone for no effect
Bead autofluor: counter-screen for toxin protease inhibitors: compound fluorescence | fluorescence intensity (test concentration not listed) | compound autofluorescence counterscreen, microsphere flow cytometry; stronger effect = higher value | actives 3.1% (n = 360,000); in the data active means fluorescence intensity above about 16000; inconclusive means no clear call, values can overlap the other calls
BoNT F protease: BoNT F light chain protease inhibition. Multiplex microsphere protease cleavage assay, flow cytometry. AID 588497. actives 0.22% (n = 360,000). inhibition, % at 10 µM; in the data active means inhibition above about 35%, passing the limit was not always enough; inconclusive means no clear call, values can overlap the other calls; further: plate controls were buffer without enzyme for full effect and enzyme alone for no effect
* = called active by the depositor; i = inactive; ? = inconclusive; . = no result given. Unless noted, no stated cut-off is given here; in the data, active means inhibition above about 30%; inconclusive means no clear call, values can overlap the other calls; inactive means below that.

SMILES	BH1578 lux ind	BJeLR lethal	Anthrax LF prot	BoNT A protease	Bead autofluor	BoNT F protease
COc1ccc(CCNC(=O)CSc2nnc(CNC(=O)c3c(F)cccc3Cl)o2)cc1OC	0	0	1	1	5648	-1
Cc1cc2c(ncn2Cc2ccccc2)c([N+](=O)[O-])c1C	-5	-16	-5	0	22108*	2
CC(C)(C)Cc1c(-c2cccc(Cl)c2)nc2ccc(Br)cn12	.	.	-14	2	4082	-30
COc1ccc(C=NCCC2(O)CC(C)N(C)CC2C)cc1 (stereo not drawn)	-6	-1	3	2	4478	54*
O=C(Nc1ccccc1)C1Cc2c(-c3ccco3)ccnc2O1 (stereo not drawn)	i	.	-8	0	2803	3
Cc1ccccc1S(=O)(=O)N1C[C@H]2CON(C)[C@H]2C[C@H]1c1cccc(N2CCOCC2)c1	-2	.	-6	0	3247	1
Cc1cccc(N2CCN(C(=O)c3ccc(CS(=O)(=O)c4ccccc4C)o3)CC2C)c1 (stereo not drawn)	1	29	-2	?	21673*	1
Cc1ccccc1-c1cn(-c2ccccc2)c(=S)[nH]1	0	-8	-5	-1	5922	-1
C=CCNc1nc(N(c2ccccc2)c2ccccc2)nc(-n2ccnc2)n1	11	-7	0	-3	20613*	-6
NC(=O)C1CCN(c2nc(C3CC3)nc3c2nnn3Cc2ccccc2)CC1	0	1	-8	-1	8526	-11
Cc1ccc(C(CC(=O)N2CCCC2)c2ccccc2)c(O)c1 (stereo not drawn)	i	5	-13	-5	4003	-8
Cc1cccc(OCCNC(=O)c2ccc(Cl)c(S(=O)(=O)NCc3cccnc3)c2)c1	i	.	3	0	3933	-2
Cc1cccc2cc(C(c3nnnn3CC3CCCO3)N3CCOCC3)c(=O)[nH]c12 (stereo not drawn)	i	-2	-7	?	18150*	8
O=C(CSc1ccccn1)N1CCN(c2ccc(Cl)cc2)CC1	i	4	-1	?	21847*	3
CC(O)(CS(=O)(=O)Cc1ccccc1)C(=O)Nc1ccc(C(F)(F)F)cc1 (stereo not drawn)	i	-2	1	?	23000*	-2
Nc1c(C(=O)NCc2ccco2)c2nc3ccccc3nc2n1CCN1CCOCC1	-1	10	1	6	21216*	6
CSc1ccc(Cn2c(C)c(C(=O)NCc3ccco3)sc2=O)cc1	i	.	-14	-1	3921	3
O=c1c2ccccc2nc(-c2ccccc2)n1CCCN1CCOCC1	i	-9	-3	-2	16595*	-5
O=C(CSc1nnc(Cc2ccccc2)n1Cc1ccco1)NC12CC3CC(CC(C3)C1)C2	-2	1	0	?	23614*	2
Cc1ccc(-c2nnn(Cc3nc(N)nc(N4CCOCC4)n3)n2)cc1	12	2	1	0	23278*	-1
CCc1c(C(=O)Nc2ccccc2C(N)=O)csc1C	-2	-8	1	3	5342	13
Cc1ccc(C)c(N(CC(=O)N/N=C/c2ccc(-c3ccc([N+](=O)[O-])cc3)o2)S(=O)(=O)c2ccccc2)c1	-2	-5	42*	50*	5236	32
COCC(C)NS(=O)(=O)c1ccc(OC)cc1 (stereo not drawn)	i	-8	-1	6	19695*	11
CCc1ccc(CN2C(=O)CCC2(C)C(=O)NC2CCCC2)cc1 (stereo not drawn)	0	-12	-10	4	15084	4
COc1ccc(NC(=O)CSc2nnnn2C2CCCC2)cc1S(=O)(=O)N1CCOCC1	i	.	-2	0	3809	1
COC(=O)c1c(C)[nH]c(C(=O)OC(C)C(=O)NC2CCCCC2C)c1C (stereo not drawn)	i	.	-1	0	2994	-5
COC(=O)c1c(NC(=O)c2nn(C)cc2Cl)sc2c1CCCC2	-2	4	-6	?	20893*	5
O=P(Nc1c(Cl)cccc1Cl)(c1ccccc1)c1nc2c(s1)CCCC2 (stereo not drawn)	0	-5	-9	-3	23723*	-3
CN1CCN(c2ncnc3c2ncn3[C@H]2CN(Cc3cccnc3)C[C@@H](CO)O2)CC1	0	.	0	0	3570	-3
